From PubChem
TDP1 cell CPT: DT40-hTDP1 cell growth loss with CPT | chicken DT40 Tdp1-/-;hTDP1 cells + 20 nM CPT, ATP luminescence, 48 h | Potency, µM (doses to about 46.2 µM), without a hit: at the top dose activity change, negative = growth inhibition, hits mostly inhibitors | hit rate 12% among 420,000 | AID 686979; further: nearly all actives have a fitted effect of over 55% in size
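Chicken DT40 Tdp1-/- cells stably complemented with human TDP1 were seeded at 400 cells/well in medium containing 20 nM camptothecin, exposed to pin-transferred compounds, and grown at 37 °C for at least 48 hr. Viability was read as ATP luminescence.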
TDP1 inh: blocks human tyrosyl-DNA phosphodiesterase 1; Potency, µM (top dose mostly 130 µM), without a hit: at the top dose activity change, negative = inhibition, hits mostly inhibitors; recombinant TDP1, AlphaScreen DNA substrate cleavage; Q9NUW8; hit rate 0.28% among 350,000; further: nearly all actives have a fitted effect of over 40% in size
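Here, a 5' biotin and 3' phosphotyrosine-FITC DNA oligonucleotide reports Tdp1 activity: intact substrate bridges AlphaScreen beads, while cleavage leaves a 3' phosphate and drops signal. All incubations at room temperature.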
PLK1 PBD block: PLK1 (human) polo-box domain binding inhibition; hit rate 2.8% among 360,000; AID 720504; Plk1 PBD binding of FITC phosphopeptide, fluorescence polarization; Potency, µM, for inactives: max response, negative = inhibition, usual class: inhibitors; P53350; further: series mostly up to about 57 µM; nearly all actives have a fitted effect of over 65% in size
Target sequence (P53350 whole entry, looked up, the tested form may be a part): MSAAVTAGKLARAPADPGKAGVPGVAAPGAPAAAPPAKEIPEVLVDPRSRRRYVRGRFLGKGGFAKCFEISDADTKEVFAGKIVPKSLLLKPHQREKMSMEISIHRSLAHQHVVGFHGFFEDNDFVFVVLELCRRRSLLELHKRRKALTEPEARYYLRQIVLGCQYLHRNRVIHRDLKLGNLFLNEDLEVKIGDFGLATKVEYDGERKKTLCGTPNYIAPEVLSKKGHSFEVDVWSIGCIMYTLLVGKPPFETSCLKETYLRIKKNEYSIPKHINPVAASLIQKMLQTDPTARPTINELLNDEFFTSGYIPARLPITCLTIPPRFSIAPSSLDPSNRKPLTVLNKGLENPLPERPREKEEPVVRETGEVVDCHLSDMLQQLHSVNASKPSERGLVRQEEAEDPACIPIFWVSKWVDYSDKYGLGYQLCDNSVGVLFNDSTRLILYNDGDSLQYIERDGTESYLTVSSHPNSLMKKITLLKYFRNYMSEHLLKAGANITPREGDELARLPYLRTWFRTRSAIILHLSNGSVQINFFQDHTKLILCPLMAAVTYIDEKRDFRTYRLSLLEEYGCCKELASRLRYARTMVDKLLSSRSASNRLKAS
GCN5L2 inh: GCN5L2 (KAT2A) acetyltransferase inhibition | Q92830 | hit rate 0.21% among 390,000 | GCN5L2 HAT assay, ThioGlo1 CoA-SH fluorescence | AID 504327 | Potency, µM (top dose mostly 58.9 µM), inactives show top-dose activity change, negative = inhibition, most hits filed as inhibitors
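Titration-based screen in which CoA formation is detected via maleimide probe ThioGlo1 (50uM) turning fluorescent on thiol reaction; substrates H3(1-25) 75uM and acetyl-CoA 70uM, GCN5L2 20nM, 20 min incubation at room temperature.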
VDR inhibitor: blocks the human vitamin D receptor; P11473; VDR-SRC2-3 peptide fluorescence polarization, 2 h; Potency, µM, inactives show max response, negative = inhibition, hits mostly inhibitors; hit rate 0.93% among 400,000; AID 504847
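VDR–SRC2-3 interaction, FP format. Cmpds 23 nl via pintool, brief spin, 2 h ambient incubation.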
DT40 TDP1 no CPT: qHTS for Inhibitors of human tyrosyl-DNA phosphodiesterase 1 (TDP1): qHTS in cells in absence of CPT. AID 686978, 2013. Potency, µM (doses to about 46.2 µM), without a hit: top-dose activity change, negative = growth inhibition, hits mostly inhibitors. DT40 Tdp1-/- hTDP1 cells, no CPT, ATP luminescence, 48 h. hit rate 15% among 420,000; further: nearly all actives have a fitted effect of over 55% in size
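Chicken DT40 Tdp1-/- cells stably complemented with human TDP1 were seeded at 400 cells/well with DMSO in place of 20 nM camptothecin. After compound pinning, cells grew at least 48 hr at 37 °C; viability read by CellTiter-Glo luminescence.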
Starred values were filed as active, the others as inactive; ? = inconclusive; / = no result given; ! = not active in a repeat; [ ] = dose if it differs, or a comment. Sampled rows, rich in hits. Any-hit rate of the full collection: about 18%. The call rests on the fitted dose curve; in most records, active means well fitted curve in the direction sought with a large enough effect; inconclusive means small, poorly fitted or top-dose-only effect, or another doubt; inactive means no such curve, though single readings can be large; an effect the other way counts as inactive or inconclusive. On the % scale 0 is the no-effect control and ±100 the full control effect; potency means the concentration at half of the fitted maximal effect.

SMILES	TDP1 cell CPT	TDP1 inh	PLK1 PBD block	GCN5L2 inh	VDR inhibitor	DT40 TDP1 no CPT
CC(=O)N1c2ccc(S(=O)(=O)NCCC(=O)Nc3cccc(Cl)c3)cc2CC1C (stereo unspecified)	-13.1%	0.3%	-12.6%	-4.8%	-0.1%	20.6%
COc1cccc(-c2cncnc2-n2ccnc2)c1	?	/	/	-14.3%	-20.5%	?
CCn1c(C(=O)N2CCC(C(=O)N3CCN(c4ccccn4)CC3)CC2)cc2sccc21	?	4.3%	-6.3%	-7.5%	2.8%	25.9µM*
CC1(C(=O)NS(=O)(=O)C2CC2)CCCN(C(=O)c2cccnc2Oc2ccccc2)C1 (stereo unspecified)	?	/	-1.4%	/	/	1.03µM*
C=CCNCc1cccn1-c1sc2c(c1C#N)CCCC2	20.6µM*	-1.0%	-3.7%	-2.7%	-2.2%	20.6µM*
CCN1CCN(C(=S)c2ccc(SC)cc2)CC1	-11.5%	7.0%	18.9µM*	-4.5%	?	-11.1%
Cn1cnnc1Sc1ccc(C(=O)NCCC23CC4CC(CC(C4)C2)C3)cc1[N+](=O)[O-]	10.3µM*	0.0%	-1.4%	-3.7%	-1.0%	?
Cc1ccc(S(=O)(=O)Nc2ccc3c4c(cccc24)CC3)c(C)c1	14.6µM*	/	-6.4%	/	-11.2%	13µM*
Cc1[nH]c2ccccc2c1C(c1ccccn1)c1c(C)[nH]c2ccccc12	-5.7%	9.3%	?	-13.8%	14.2%	-26.9%
CCCCN1CC2=C(C1=O)C(c1ccc(O)cc1)NC(=O)N2C (stereo unspecified)	2.4%	-3.4%	-0.4%	-1.6%	10.1%	-0.1%
COc1cccc(-n2cc(C(=O)Nc3ccccc3C(N)=O)c3ccccc3c2=O)c1	?	7.8%	/	-2.5%	-6.3%	10.3µM*
CC(=O)c1cccc(NC(=O)N2C3CCCC2CC(NC(=O)C2CC2)C3)c1 (stereo unspecified)	5.5%	6.5%	-3.1%	-2.3%	1.7%	3.4%
CCCCN(C)C(=O)c1ccc2c(c1)N(Cc1cccc(F)c1)C(=O)c1ccccc1S2	?	4.7%	/	1.6%	7.1%	?
Cc1cccc(Nc2nc(-c3ccccn3)cs2)n1	5.17µM*	12.0%	-1.8%	-6.6%	-9.6%	6.51µM*
CC(=O)c1cccc(NC(=O)c2cc(-c3ccc(Cl)s3)nc3ccccc23)c1	?	1.8%	/	-3.2%	-0.5%	?
O=C(c1ccc(Cl)cc1)N1CCC(c2nc3ccccc3o2)CC1	?	3.6%	/	1.8%	-2.8%	14.6µM*
Cc1ccc(-c2cn3c(n2)sc2cc(C(=O)NC(C)C45CC6CC(CC(C6)C4)C5)ccc23)cc1 (stereo unspecified)	-14.7%	0.0%	/	-2.4%	-2.1%	-21.2%
Cn1c(=O)c2c(nc(SCCN3CCOCC3)n2C)n(C)c1=O	1.7%	/	-3.2%	-16.1%	-10.8%	?
COc1ccc(CC(=O)NCc2cccs2)cc1	23.1µM*	9.1%	-2.5%	-19.6%	-1.4%	14.6µM*
CC(C)(C)NC(=O)c1ccc(NC(=O)CSc2ccccc2)cc1	-20.7%	2.7%	7.1%	1.1%	12.7%	-20.2%
Cc1ccc(C(=O)Nc2nc(=O)n(C(=O)CC(C)C)s2)cc1	-29.2%	5.3%	-19.4%	-0.2%	?	-18.2%
Cc1nn(C)c2c1c(C(F)(F)F)cc(=O)n2C(C)C(=O)NCCc1ccc(Cl)cc1 (stereo unspecified)	14.6µM*	9.7%	/	-9.8%	14.4%	?
CCCN(C(=O)Nc1cn(CC(C)C)c(=O)c2ccccc12)c1ccc(F)cc1	7.31µM*	-1.1%	/	-4.1%	3.9%	18.4µM*
CCN(CCCNC(=O)CN1N=C(c2ccccc2)CCC1=O)c1cccc(C)c1	-13.4%	7.8%	/	1.5%	5.4%	-19.4%
CCOC(=O)C1Nc2ccccc2C2C(O)C(O)CC12 (stereo unspecified)	29.1µM*	/	37.7µM*	/	-21.2%	?
SMILES	TDP1 cell CPT	TDP1 inh	PLK1 PBD block	GCN5L2 inh	VDR inhibitor	DT40 TDP1 no CPT
O=C(NCC(=O)N1CCN(S(=O)(=O)c2ccccc2C(F)(F)F)CC1)c1sc2ccccc2c1Cl	?	1.2%	-0.7%	?	-11.4%	11.6µM*
COc1ccccc1Nc1nn2c(=O)c3ccc(C(=O)NCCCOC(C)C)cc3nc2s1	5.17µM*	5.6%	/	-19.1%	15.1%	4.11µM*
COCCNC(=O)c1c(C)oc2nc(C)nc(N3CCOCC3)c12	-0.4%	2.1%	/	?	-7.8%	9.0%
COc1ccc(C(O)c2cnc(C)n2Cc2ccccc2)cc1 (stereo unspecified)	?	/	3.7%	/	/	18.4µM*
CC(C)C(NC(=O)C1CCCCC1)C(=O)N1CCN(c2ccc(F)cc2)CC1 (stereo unspecified)	13µM*	5.2%	-3.0%	-13.8%	-8.8%	16.4µM*
CCC(C)NC(=O)c1ccc(NC(=O)C2=C(C)OCCS2)cc1 (stereo unspecified)	-2.5%	/	-4.1%	11.2%	-1.2%	-4.1%
COc1cccc(NCc2nnc3n2CCCCC3)c1	-2.1%	-2.7%	/	-6.0%	4.3%	-0.5%
O=C(CCS(=O)(=O)c1ccccc1)Nc1nc2c(s1)COc1ccccc1-2	4.11µM*	3.7%	-29.1%	-1.3%	-7.7%	4.61µM*
CN(C)C(=O)c1ccc(-c2cncnc2NCCc2cnc[nH]2)cc1	?	/	/	-1.5%	0.0%	-23.3%
Cc1ccc(NC(=O)N2CCc3cc(S(=O)(=O)N4CCC(C)CC4)ccc32)cc1	-17.4%	0.0%	/	0.1%	7.0%	-20.3%
COc1ccc(C)cc1NC(=O)C(=O)NCC(c1cccnc1)N1CCN(c2ccccc2F)CC1 (stereo unspecified)	?	1.3%	/	-12.6%	9.8%	18.4µM*
CC1(Cc2ccccc2Cl)C(=O)Nc2cc(-c3ccccc3Cl)ccc21 (stereo unspecified)	?	/	-4.5%	/	/	?
CCc1ccc(NC(=O)CN(C)S(=O)(=O)c2ccc3c(c2)c(=O)n(C)c(=O)n3C)cc1	?	1.2%	/	-1.4%	-7.6%	?
CN(C)Cc1ccccc1-c1nc(NC2CCNCC2)c2ccccc2n1	0.366µM*	/	/	-6.4%	0.8%	0.651µM*
Cc1ccc(NC(=O)c2c(C)nc3sc(C(=O)NC4CCCC4)c(N)c3c2-c2ccco2)c(C)c1	2.91µM*	7.9%	-9.8%	9.4%	0.6%	5.17µM*
CCCC[C@@H]1C[C@H]1[C@@H](NP(=O)(c1ccccc1)c1ccccc1)c1ccccc1OC	/	8.1%	/	/	/	/
COc1ccccc1CNc1ncncc1-c1cccc(C#N)c1	-15.5%	3.8%[56.1 µM]	/	-2.6%	-0.1%	-16.9%
COc1ccc(Cc2nnc(SC(C)C(=O)Nc3ccc(F)cc3Cl)o2)cc1 (stereo unspecified)	4.1%	/	-5.3%	-11.8%	-24.3%	1.9%
